From PubChem BioAssay (NCI)
Compounds without any hit were thinned out: in the full panel of roughly 83,000, 20% have a hit.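 Each cell line was grown in a 96-well plate and treated with one concentration of compound for 48 hours. Values below 10 were considered active.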 Calls of active or inactive are those of the source.

What was measured:
Experiment in all cases: NCI-60 one-dose screen, 48 h (100 = growth as untreated, 0 = no growth, -100 = all killed)
Conditions in all cases: 10 µM unless noted
RPMI-8226 leukemia = system: RPMI-8226 leukemia
OVCAR-8 ovarian = system: OVCAR-8 ovarian
OVCAR-5 ovarian = system: OVCAR-5 ovarian
OVCAR-4 ovarian = system: OVCAR-4 ovarian
SK-OV-3 ovarian = system: SK-OV-3 ovarian
IGROV1 ovarian = system: IGROV1 ovarian
OVCAR-3 ovarian = system: OVCAR-3 ovarian
HS 578T breast = system: HS 578T breast
NCI/ADR-RES ovarian = system: NCI/ADR-RES ovarian
T-47D breast = system: T-47D breast
BT-549 breast = system: BT-549 breast
MDA-MB-435 melanoma = system: MDA-MB-435 melanoma
SW-620 colon = system: SW-620 colon
MCF7 breast = system: MCF7 breast
HCT-116 colon = system: HCT-116 colon
HCC-2998 colon = system: HCC-2998 colon
KM12 colon = system: KM12 colon

Measured: growth

COc1ccc2c(c1)CCCN2c1c2ccccc2nc2ccccc12
inactive: RPMI-8226 leukemia 20.5% | OVCAR-8 ovarian 16.6% | OVCAR-5 ovarian 28.3% | OVCAR-4 ovarian 30.4% | SK-OV-3 ovarian 37.5% | IGROV1 ovarian 32.7% | HS 578T breast 10.4% | T-47D breast 51.1% | SW-620 colon 24.7% | MCF7 breast 20.8%
active: OVCAR-3 ovarian -21.7% | NCI/ADR-RES ovarian 0.746% | BT-549 breast 7.21% | MDA-MB-435 melanoma -17.9% | HCT-116 colon 6.8% | HCC-2998 colon -9.75% | KM12 colon 5.15%

O=C1CCc2c(sc3[nH]c(=S)n(-c4ccc(OC(F)(F)F)cc4)c(=O)c23)C1
inactive: OVCAR-8 ovarian 53.6% | OVCAR-5 ovarian 55.7% | OVCAR-4 ovarian 17.1% | SK-OV-3 ovarian 104% | IGROV1 ovarian 55.6% | OVCAR-3 ovarian 13.2% | HS 578T breast 37.1% | NCI/ADR-RES ovarian 12.5% | T-47D breast 20.3% | BT-549 breast 38% | MDA-MB-435 melanoma 55% | SW-620 colon 19.9% | MCF7 breast 44.5% | HCT-116 colon 30.1% | HCC-2998 colon 28.5% | KM12 colon 10.8%
active: RPMI-8226 leukemia -21.7%

CCc1ccccc1NC(=O)/C(C#N)=C/c1ccc(OC)cc1
inactive: RPMI-8226 leukemia 91% | OVCAR-8 ovarian 89.5% | OVCAR-5 ovarian 100% | OVCAR-4 ovarian 94.3% | SK-OV-3 ovarian 105% | IGROV1 ovarian 115% | OVCAR-3 ovarian 92.6% | HS 578T breast 92.6% | NCI/ADR-RES ovarian 97.8% | T-47D breast 88.7% | BT-549 breast 112% | MDA-MB-435 melanoma 110% | SW-620 colon 94.4% | MCF7 breast 106% | HCT-116 colon 89.1% | HCC-2998 colon 98.1% | KM12 colon 91.4%

CCc1ccccc1-n1c(-c2ccc(Cl)cc2)cc(-c2ccc(OC)cc2)c(C#N)c1=O
inactive: RPMI-8226 leukemia 78.5% | OVCAR-8 ovarian 102% | OVCAR-5 ovarian 94.7% | OVCAR-4 ovarian 90% | SK-OV-3 ovarian 103% | IGROV1 ovarian 80% | OVCAR-3 ovarian 100% | HS 578T breast 98.7% | NCI/ADR-RES ovarian 95.1% | T-47D breast 92.3% | BT-549 breast 154% | MDA-MB-435 melanoma 89% | SW-620 colon 104% | MCF7 breast 85.6% | HCT-116 colon 94.6% | HCC-2998 colon 109% | KM12 colon 87.7%

Cc1nc2ccccc2n1CC1NC(=O)NC1=O (stereo unspecified)
inactive: RPMI-8226 leukemia 106% | OVCAR-8 ovarian 96.4% | OVCAR-5 ovarian 99.3% | OVCAR-4 ovarian 102% | SK-OV-3 ovarian 95.9% | IGROV1 ovarian 104% | OVCAR-3 ovarian 105% | HS 578T breast 102% | NCI/ADR-RES ovarian 107% | T-47D breast 103% | BT-549 breast 107% | MDA-MB-435 melanoma 99.8% | SW-620 colon 97.6% | MCF7 breast 96.2% | HCT-116 colon 106% | HCC-2998 colon 115% | KM12 colon 102%

Cc1cccc(NC(=O)CSc2nc3ccccc3[nH]2)c1
inactive: RPMI-8226 leukemia 99.8% | OVCAR-8 ovarian 103% | OVCAR-5 ovarian 106% | OVCAR-4 ovarian 93.2% | SK-OV-3 ovarian 95.9% | IGROV1 ovarian 97.6% | OVCAR-3 ovarian 107% | HS 578T breast 90.7% | NCI/ADR-RES ovarian 98.4% | T-47D breast 88.9% | BT-549 breast 104% | MDA-MB-435 melanoma 103% | SW-620 colon 101% | MCF7 breast 92% | HCT-116 colon 107% | HCC-2998 colon 102% | KM12 colon 100%

CCN1C(=O)N(CC)C2Nn3c(s/c(=C\c4ccc(Cl)cc4Cl)c3=O)=NC21 (stereo unspecified)
active: MDA-MB-435 melanoma -40.7%
inactive: RPMI-8226 leukemia 47.2% | OVCAR-8 ovarian 36.1% | OVCAR-5 ovarian 54.5% | OVCAR-4 ovarian 56.7% | SK-OV-3 ovarian 70.2% | IGROV1 ovarian 40.6% | OVCAR-3 ovarian 17.4% | HS 578T breast 55.4% | NCI/ADR-RES ovarian 14.7% | T-47D breast 76.9% | BT-549 breast 38.6% | SW-620 colon 30.4% | MCF7 breast 28.9% | HCT-116 colon 15.2% | HCC-2998 colon 73.9% | KM12 colon 13.1%

O=C(Nc1ccc(Cl)cc1)Nc1ccc(Cl)c(C(F)(F)F)c1
inactive: OVCAR-8 ovarian 19.9% | OVCAR-4 ovarian 30.6% | IGROV1 ovarian 29.8% | HS 578T breast 19.7% | BT-549 breast 14.4%
active: RPMI-8226 leukemia -32.9% | OVCAR-5 ovarian 1.37% | SK-OV-3 ovarian -27.1% | OVCAR-3 ovarian 4.12% | NCI/ADR-RES ovarian -37.1% | T-47D breast -5.38% | MDA-MB-435 melanoma -5.12% | SW-620 colon 5.74% | MCF7 breast 9.91% | HCT-116 colon 2.77% | HCC-2998 colon -34.8% | KM12 colon 3%

COc1ccc(/C=C/c2c(C(=O)/C=C/c3ccc(F)cc3)c(C)nc3ccccc23)cc1
inactive: OVCAR-8 ovarian 41.3% | OVCAR-5 ovarian 50.9% | OVCAR-4 ovarian 56% | SK-OV-3 ovarian 75.9% | IGROV1 ovarian 38.8% | OVCAR-3 ovarian 37.5% | HS 578T breast 70.5% | NCI/ADR-RES ovarian 33.1% | T-47D breast 30.6% | BT-549 breast 67.5% | MDA-MB-435 melanoma 41% | SW-620 colon 15.7% | MCF7 breast 17% | HCC-2998 colon 34.6% | KM12 colon 58.3%
active: RPMI-8226 leukemia -8.58% | HCT-116 colon 3.18%

C=C(C)[C@@H]1CC[C@]2(C)[C@H](CC=C3[C@@H]4CC(C)(C)CC[C@]4(C(N)=O)CC[C@]32C)[C@@]1(C)CCC#N
active: RPMI-8226 leukemia 6.44% | MCF7 breast 6.71% | HCT-116 colon 9.92%
inactive: OVCAR-8 ovarian 26.5% | OVCAR-5 ovarian 47% | OVCAR-4 ovarian 20% | SK-OV-3 ovarian 48.1% | IGROV1 ovarian 53.1% | OVCAR-3 ovarian 23.5% | HS 578T breast 51% | NCI/ADR-RES ovarian 35% | T-47D breast 10.4% | BT-549 breast 17.7% | MDA-MB-435 melanoma 17.7% | SW-620 colon 22.1% | HCC-2998 colon 44.7% | KM12 colon 20.7%

NC(=S)N/N=C/Cc1ccccc1
active: HCT-116 colon 6.31%
inactive: RPMI-8226 leukemia 88.3% | OVCAR-8 ovarian 84.3% | OVCAR-5 ovarian 120% | OVCAR-4 ovarian 65.5% | SK-OV-3 ovarian 111% | IGROV1 ovarian 79% | OVCAR-3 ovarian 109% | HS 578T breast 103% | NCI/ADR-RES ovarian 83.7% | T-47D breast 49.3% | BT-549 breast 119% | MDA-MB-435 melanoma 124% | SW-620 colon 102% | MCF7 breast 21.5% | HCC-2998 colon 113% | KM12 colon 107%

CC(=O)N1C(=S)NC(=O)C1Cn1c(-c2ccccc2)nc2ccccc21 (stereo unspecified)
inactive: RPMI-8226 leukemia 97.3% | OVCAR-8 ovarian 102% | OVCAR-5 ovarian 103% | OVCAR-4 ovarian 102% | SK-OV-3 ovarian 94.3% | IGROV1 ovarian 92.5% | OVCAR-3 ovarian 101% | HS 578T breast 96% | NCI/ADR-RES ovarian 102% | T-47D breast 95.3% | BT-549 breast 109% | MDA-MB-435 melanoma 100% | SW-620 colon 103% | MCF7 breast 88.7% | HCT-116 colon 90.2% | HCC-2998 colon 110% | KM12 colon 100%

COc1cc(/C=C/C(=O)c2c(C)nc3ccccc3c2/C=C/c2ccc(C)cc2)cc(OC)c1OC
inactive: OVCAR-8 ovarian 17% | OVCAR-5 ovarian 17.7% | OVCAR-4 ovarian 39.5% | SK-OV-3 ovarian 58.6% | IGROV1 ovarian 21% | OVCAR-3 ovarian 15.6% | HS 578T breast 46.7% | T-47D breast 19% | BT-549 breast 35.6% | MDA-MB-435 melanoma 11.1% | MCF7 breast 17.1% | KM12 colon 13.2%
active: RPMI-8226 leukemia -13.4% | NCI/ADR-RES ovarian 9.69% | SW-620 colon 3.22% | HCT-116 colon -70.3% | HCC-2998 colon -21.3%

C=CCSc1nc2ccccc2cc1/C=N/O
inactive: RPMI-8226 leukemia 86.7% | OVCAR-8 ovarian 89.6% | OVCAR-5 ovarian 78.6% | OVCAR-4 ovarian 107% | SK-OV-3 ovarian 68.2% | IGROV1 ovarian 74.1% | OVCAR-3 ovarian 92.1% | HS 578T breast 72.2% | NCI/ADR-RES ovarian 97.2% | T-47D breast 67.6% | BT-549 breast 85.6% | MDA-MB-435 melanoma 95.1% | SW-620 colon 87% | MCF7 breast 78% | HCT-116 colon 78.8% | HCC-2998 colon 93.9% | KM12 colon 89.5%

COc1ccc(/C=N\NC(=O)c2cc(-c3ccc(Br)cc3)n(-c3ccc(S(N)(=O)=O)cc3)n2)cc1
inactive: RPMI-8226 leukemia 61.1% | OVCAR-8 ovarian 72% | OVCAR-5 ovarian 82.5% | OVCAR-4 ovarian 57.6% | SK-OV-3 ovarian 74.1% | IGROV1 ovarian 46.2% | OVCAR-3 ovarian 21.2% | HS 578T breast 22.4% | NCI/ADR-RES ovarian 31.4% | T-47D breast 30.9% | BT-549 breast 76.1% | SW-620 colon 36.9% | MCF7 breast 18.3% | HCT-116 colon 28.4% | HCC-2998 colon 66% | KM12 colon 30.8%
active: MDA-MB-435 melanoma -43.8%

O=c1cc(-c2ccc(Cl)cc2)[nH]c2ccccc12
inactive: RPMI-8226 leukemia 71.5% | OVCAR-8 ovarian 102% | OVCAR-5 ovarian 91.7% | OVCAR-4 ovarian 92.1% | SK-OV-3 ovarian 90.4% | IGROV1 ovarian 81.7% | OVCAR-3 ovarian 81.7% | HS 578T breast 106% | NCI/ADR-RES ovarian 62.2% | T-47D breast 87.2% | BT-549 breast 101% | SW-620 colon 56.9% | MCF7 breast 49.9% | HCT-116 colon 73.2% | HCC-2998 colon 76.7% | KM12 colon 43.7%
active: MDA-MB-435 melanoma 5.74%

CCc1ccccc1-n1c(N)c(C#N)c(-c2ccc(N(C)C)cc2)c(C#N)c1=O
inactive: RPMI-8226 leukemia 74.7% | OVCAR-8 ovarian 101% | OVCAR-5 ovarian 97% | OVCAR-4 ovarian 99% | SK-OV-3 ovarian 107% | IGROV1 ovarian 90.8% | OVCAR-3 ovarian 97% | HS 578T breast 92.2% | NCI/ADR-RES ovarian 94.8% | T-47D breast 80% | BT-549 breast 85.5% | MDA-MB-435 melanoma 100% | SW-620 colon 93% | MCF7 breast 94.9% | HCT-116 colon 94.1% | HCC-2998 colon 104% | KM12 colon 97.6%

Cn1c2c(c3ccc(Cl)c(Cl)c31)C(C#N)C1(CCNCC1)NC2=O (stereo unspecified)
inactive: RPMI-8226 leukemia 14.2% | OVCAR-8 ovarian 67.8% | OVCAR-5 ovarian 62.1% | OVCAR-4 ovarian 53.5% | SK-OV-3 ovarian 68.7% | OVCAR-3 ovarian 48.1% | HS 578T breast 35.1% | NCI/ADR-RES ovarian 68.5% | T-47D breast 46.8% | BT-549 breast 45% | SW-620 colon 30.5% | HCT-116 colon 13% | KM12 colon 31.7%
active: IGROV1 ovarian -19.3% | MDA-MB-435 melanoma 5.97% | MCF7 breast -12.3% | HCC-2998 colon -17.8%
